# Test results taken from PubChem BioAssay (NCATS).
# “And” between values parts separate entries of the source, which are not always exact repeats. Equal entries are not always repeated. Records with an inconclusive call do not appear. Where a call stands in place of a potency, no number is given. The source made the active and inactive calls. Calls follow the shape of the full dose curve.
# How the values were obtained:
# [1] = Cytotoxicity counterscreen for inhibitors of SARS-CoV-2 cell entry (AID 1645845); also: nearly all actives have a fitted effect of over 50% in size
# In short: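 Counterscreen run in the same HEK293-ACE2 line as the pseudotyped-particle entry assay, without particles. Viability after 48 h at 37 C was read as ATP luminescence, scaled between cell-containing and cell-free wells.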
# [2] = Primary qHTS to identify inhibitors of SARS-CoV-2 cell entry (AID 1645846); details: activity change, negative = inhibition: at 57.1 µM (top of the series) unless noted; also: nearly all actives have a fitted effect of over 45% in size
# In short: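 Using luciferase-reporting pseudoviruses carrying Wuhan-Hu-1 spike, the screen tracks entry into stably ACE2-expressing cells over 48 hr. Activity is expressed relative to spike particles versus particles lacking any fusion protein.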
# Potency is read from the fitted curve at half-maximal effect.
structure (smiles),measurement,setting,value
COc1ccc(-c2cc(C(F)F)nn2-c2ccc(S(N)(=O)=O)cc2)cc1F,Potency,[1],inactive
same,"activity change, negative = inhibition",[2],1.11%
COc1nc(C)nc(Cl)c1NC1=NCCN1,Potency,[1],inactive
same,Potency,[2],inactive
CCn1c(=O)c2c(nc(C=Cc3ccc(OC)c(OC)c3)n2C)n(CC)c1=O,Potency,[1],inactive
same,Potency,[2],inactive
OCC(CO)N[C@H]1C[C@](O)(CO)[C@@H](O)[C@H](O)[C@H]1O,Potency,[1],inactive
same,Potency,[2],inactive
C[C@@H]1C[C@H]2[C@@H]3CCC4=CC(=O)C=C[C@]4(C)[C@@]3(F)[C@@H](O)C[C@]2(C)[C@@]1(O)C(=O)COC(=O)c1ccncc1,Potency,[1],inactive
same,Potency,[2],inactive
Cn1c(=O)c2c(ncn2C)n(C)c1=O,Potency,[1],inactive
same,"activity change, negative = inhibition",[2],0.143% and -10.1%
Cc1ccc(Nc2c(F)cccc2Cl)c(CC(=O)O)c1,Potency,[1],inactive
same,Potency,[2],inactive
CCOc1cc(N)c(Cl)cc1C(=O)NCC1CN(Cc2ccc(F)cc2)CCO1 (centres undefined),Potency,[1],inactive
same,Potency,[2],inactive
Cc1[nH]c(=O)c(C#N)cc1-c1ccc2nccn2c1,Potency,[1],inactive
same,Potency,[2],inactive
O=C1c2ccccc2C(=O)C1c1ccccc1,Potency,[1],inactive
same,Potency,[2],inactive
CCOc1ccc(C(=O)OCCN(CC)CC)cc1,Potency,[1],inactive
same,"activity change, negative = inhibition",[2],-1.6%
CNC(=O)Oc1ccc2c(c1)[C@]1(C)CCN(C)[C@@H]1N2C,Potency,[1],inactive
same,Potency,[2],inactive
CC1(C)S[C@@H]2[C@H](N=CN3CCCCCC3)C(=O)N2[C@H]1C(=O)O,Potency,[1],inactive
same,"activity change, negative = inhibition",[2],0.13%
Clc1ccc(Nc2nnc(Cc3ccncc3)c3ccccc23)cc1,Potency,[1],inactive
same,"activity change, negative = inhibition",[2],-4.34%
OC(CCCN1CCCCC1)(c1ccccc1)c1ccccc1,Potency,[1],inactive
same,"activity change, negative = inhibition",[2],-24.7%
NC(N)=NCCC[C@H](N)C(=O)O,outcome,[1],inactive [at 5.25 µM]
same,outcome,[2],inactive [at 5.25 µM]
CCOC(=O)NNc1nncc2ccccc12,Potency,[1],inactive
same,Potency,[2],inactive
COc1ccc(CN(CCN(C)C)c2ccccn2)cc1,Potency,[1],inactive
same,"activity change, negative = inhibition",[2],-6.08%
O=c1ccc2ccccc2o1,Potency,[1],inactive
same,Potency,[2],inactive
NS(=O)(=O)c1cc2c(cc1Cl)NC(C1CC3C=CC1C3)NS2(=O)=O (centres undefined),Potency,[1],inactive
same,Potency,[2],inactive
CC(=C(CCOC(=O)C(C)C)SSC(CCOC(=O)C(C)C)=C(C)N(C=O)Cc1cnc(C)nc1N)N(C=O)Cc1cnc(C)nc1N,Potency,[1],inactive
same,Potency,[2],inactive
O=C(O)CNC(=O)c1ccccc1I,Potency,[1],inactive
same,"activity change, negative = inhibition",[2],-21.9%
CCC(C(=O)OCCN1CCOC(c2ccccc2)C1C)c1ccccc1 (centres undefined),Potency,[1],inactive
same,"activity change, negative = inhibition",[2],-21.8%
CN(C)C(=S)SC(=S)N(C)C,Potency,[1],3.55 µM (active)
same,Potency,[2],1 µM (active)
CN(C)CCN(Cc1cccs1)c1ccccn1,Potency,[1],inactive
same,"activity change, negative = inhibition",[2],-3.24%
C/C=C/c1ccc(OC)cc1,Potency,[1],inactive
same,Potency,[2],inactive
Cn1cnc2c1c(=O)[nH]c(=O)n2C,Potency,[1],inactive
same,Potency,[2],inactive
C[C@H](CCC(=O)O)[C@H]1CC[C@H]2[C@@H]3C(=O)C[C@@H]4CC(=O)CC[C@]4(C)[C@H]3CC(=O)[C@]12C,Potency,[1],inactive
same,Potency,[2],inactive
Nc1c(CC(=O)O)cccc1C(=O)c1ccc(Br)cc1,Potency,[1],inactive
same,Potency,[2],inactive
Cc1ccc(=O)n(-c2ccccc2)c1,Potency,[1],inactive
same,Potency,[2],inactive
N[C@@H](Cc1c[nH]c2ccc(O)cc12)C(=O)O,Potency,[1],inactive
same,Potency,[2],inactive
CCCOc1ccc(C(=O)OCCN(CC)CC)cc1N,Potency,[1],inactive
same,"activity change, negative = inhibition",[2],2.8% and -24.9%
CC1(C)[C@@H]2CC[C@@]1(C)C(=O)C2,Potency,[1],inactive
same,Potency,[2],inactive
CCN1C(=O)c2ccccc2C1Nc1ccc(OCCN2CCCCC2)cc1 (centres undefined),Potency,[1],inactive
same,"activity change, negative = inhibition",[2],0.117%
COc1ccc2c(c1)C(=O)N(CCc1ccc(S(=O)(=O)NC(=O)NC3CCCCC3)cc1)C(=O)C2(C)C,Potency,[1],inactive
same,Potency,[2],inactive
CC1(C)[C@@H](OC(=O)CCC(=O)O)CC[C@]2(C)[C@H]3C(=O)C=C4[C@@H]5C[C@@](C)(C(=O)O)CC[C@]5(C)CC[C@@]4(C)[C@]3(C)CC[C@@H]12,Potency,[1],inactive
same,Potency,[2],inactive
CC(CNC1CCCCC1)OC(=O)c1ccccc1 (centres undefined),Potency,[1],inactive
same,Potency,[2],inactive
CN1[C@@H]2CC[C@H]1CC(OC(=O)c1c[nH]c3ccccc13)C2 (some centres undefined),Potency,[1],inactive
same,Potency,[2],inactive
C[C@@H]1CCN(C(=O)[C@H](CCCN=C(N)N)NS(=O)(=O)c2cccc3c2NC[C@H](C)C3)[C@@H](C(=O)O)C1,Potency,[1],inactive
same,"activity change, negative = inhibition",[2],-11.8%
CC(=O)OCC(=O)NCCCOc1cccc(CN2CCCCC2)c1,Potency,[1],inactive
same,Potency,[2],inactive
CCC(=O)O[C@]1(C(=O)SCF)[C@H](C)C[C@H]2[C@@H]3C[C@H](F)C4=CC(=O)C=C[C@]4(C)[C@@]3(F)[C@@H](O)C[C@@]21C,Potency,[1],inactive
same,Potency,[2],inactive
NS(=O)(=O)c1cc2c(cc1Cl)NCNS2(=O)=O,Potency,[1],inactive
same,Potency,[2],inactive
CCN(CC)C(=O)c1cccc(C)c1,Potency,[1],inactive
same,Potency,[2],inactive
N[C@H]1CN(c2c(F)cc3c(=O)c(C(=O)O)cn(C4C[C@@H]4F)c3c2Cl)CC12CC2 (some centres undefined),Potency,[1],inactive
same,"activity change, negative = inhibition",[2],-17.4%
O=C(O)c1cn(-c2ccc(F)cc2)c2cc(N3CCNCC3)c(F)cc2c1=O,Potency,[1],inactive
same,Potency,[2],inactive
O=C(OCC(COC(=O)c1cccnc1)(COC(=O)c1cccnc1)COC(=O)c1cccnc1)c1cccnc1,Potency,[1],inactive
same,"activity change, negative = inhibition",[2],-26.9%
CCCCN(CCN(CCCC)C(=O)N1CCOCC1)C(=O)N1CCOCC1,Potency,[1],inactive
same,Potency,[2],inactive
FC(F)(F)C(F)(F)C(F)(F)C(F)(F)C(F)(F)C(F)(F)C(F)(F)C(F)(F)Br,Potency,[1],inactive
same,"activity change, negative = inhibition",[2],-12.9%
OCCN1CCN(CCCN2c3ccccc3C=Cc3ccccc32)CC1,Potency,[1],inactive
same,"activity change, negative = inhibition",[2],-17.2%
Cc1c(-c2ccccc2)oc2c(C(=O)OCCN3CCCCC3)cccc2c1=O,Potency,[1],inactive
same,"activity change, negative = inhibition",[2],-5.61%
CC(=O)OCC(=O)Nc1cc(C#N)cc(NC(=O)COC(C)=O)c1Cl,Potency,[1],inactive
same,Potency,[2],inactive
C[C@H]1COc2c(C3(N)CC3)c(F)cc3c(=O)c(C(=O)O)cn1c23,Potency,[1],inactive
same,"activity change, negative = inhibition",[2],-12.8%
Cc1cccc(N(C)C(=S)Oc2ccc3ccccc3c2)c1,Potency,[1],inactive
same,"activity change, negative = inhibition",[2],-10.5% and -29.1%
CCN(CC)C(=O)N1CCN(C)CC1,Potency,[1],inactive
same,"activity change, negative = inhibition",[2],-24.4%
CNC(=O)c1c(I)c(NC(=O)CCCCC(=O)Nc2c(I)c(C(=O)O)c(I)c(C(=O)NC)c2I)c(I)c(C(=O)O)c1I,Potency,[1],inactive
same,Potency,[2],inactive
CC(=O)N(CC(=O)N(C)C)c1ccccc1,Potency,[1],inactive
same,Potency,[2],inactive
CCCCCOc1ccc(C2SC(=O)NC2=O)cc1OCC (centres undefined),Potency,[1],inactive
same,"activity change, negative = inhibition",[2],-11.6%
O=C(c1ccc(F)cc1)C1CCN(CCn2c(=O)[nH]c3ccccc3c2=O)CC1,Potency,[1],inactive
same,"activity change, negative = inhibition",[2],-1.25%
CCOC(=O)c1ccc(C#Cc2ccc3c(c2)C(C)(C)CCS3)nc1,Potency,[1],inactive
same,Potency,[2],inactive
CCOC(=O)OC(C)OC(=O)[C@@H]1N2C(=O)[C@@H](NC(=O)[C@H](N)c3ccccc3)[C@H]2SC1(C)C (some centres undefined),Potency,[1],inactive
same,"activity change, negative = inhibition",[2],-12.7%
CC[N+](CC)(CC)CCOC(=O)C(C1CCCC1)C1CCCC1,Potency,[1],inactive
same,"activity change, negative = inhibition",[2],-6.21%
CCOC(=O)Nc1ccc(NCc2ccc(F)cc2)nc1N,Potency,[1],inactive
same,"activity change, negative = inhibition",[2],-22.5%
COC(=O)C1=C(C)NC(C)=C(C(=O)OCCN2CCN(C(c3ccccc3)c3ccccc3)CC2)C1c1cccc([N+](=O)[O-])c1 (centres undefined),Potency,[1],inactive
same,Potency,[2],17.8 µM (active)
CCCCC[C@H](O)C=C[C@H]1[C@H](O)CC(=O)[C@H]1CC=CCCCC(=O)O,Potency,[1],inactive
same,Potency,[2],inactive
COc1cc(NS(=O)(=O)c2ccc(N)cc2)nc(OC)n1,Potency,[1],inactive
same,"activity change, negative = inhibition",[2],2.7%
CN(C)[C@@H]1C(=O)C(C(=O)NCN2CCCC2)=C(O)[C@@]2(O)C(=O)C3=C(O)c4c(O)cccc4[C@@](C)(O)C3C[C@@H]12 (some centres undefined),Potency,[1],inactive
same,Potency,[2],inactive
COc1ccccc1N1CCN(CCCNc2cc(=O)n(C)c(=O)n2C)CC1,Potency,[1],inactive
same,"activity change, negative = inhibition",[2],-0.464%
NC(CSCC(=O)O)C(=O)O (centres undefined),Potency,[1],inactive
same,"activity change, negative = inhibition",[2],0.853%
O=Cc1ccccc1C=O,Potency,[1],inactive
same,"activity change, negative = inhibition",[2],-7.57%
Cc1ccc(C(C)OC(=O)C2(C)CCC(C(=O)O)C2(C)C)cc1 (centres undefined),Potency,[1],inactive
same,"activity change, negative = inhibition",[2],-10.3%
CC(C(=O)O)c1ccc2c(c1)Cc1cccnc1O2 (centres undefined),Potency,[1],inactive
same,"activity change, negative = inhibition",[2],-13.6%
NS(=O)(=O)c1cc2c(cc1Cl)CN(C1CCCCC1)C2=O,Potency,[1],inactive
same,Potency,[2],inactive
Cc1ccc(O)cc1,Potency,[1],inactive
same,"activity change, negative = inhibition",[2],-24.6%
CC(C)NCCCC1(C(N)=O)c2ccccc2-c2ccccc21,Potency,[1],inactive
same,Potency,[2],inactive
CC1(C)[C@H](C(=O)O)N2C(=O)C[C@H]2S1(=O)=O,Potency,[1],inactive
same,Potency,[2],inactive
COc1ccc2c(c1)c(CC(=O)O)c(C)n2C(=O)c1ccc(Cl)cc1,Potency,[1],inactive
same,Potency,[2],inactive
CCN1CCN(c2cc(-c3ccc(F)cc3)c3c(n2)CCCCCC3)CC1,Potency,[1],inactive
same,Potency,[2],inactive
CCOc1ccccc1O[C@H](c1ccccc1)[C@H]1CNCCO1,Potency,[1],inactive
same,"activity change, negative = inhibition",[2],0.393%
Nc1ccc(S(=O)(=O)Nc2nccs2)cc1,Potency,[1],inactive
same,"activity change, negative = inhibition",[2],4.2%
CC(=O)CCC(=O)O,Potency,[1],inactive
same,Potency,[2],inactive
C[C@@H](C1=C(CCN(C)C)Cc2ccccc21)c1ccccn1,Potency,[1],inactive
same,"activity change, negative = inhibition",[2],-25.9%
CC(=O)O[C@]1(C(C)=O)CC[C@H]2[C@@H]3C=C(Cl)C4=CC(=O)CC[C@]4(C)[C@H]3CC[C@@]21C,Potency,[1],inactive
same,"activity change, negative = inhibition",[2],-27.6%
CC(C)(C)C(=O)OCOC(=O)[C@@H]1N2C(=O)[C@@H](NC(=O)[C@H](N)c3ccccc3)[C@H]2SC1(C)C,Potency,[1],inactive
same,"activity change, negative = inhibition",[2],-12.4%
CN1CCCN=C1/C=C/c1cccs1,Potency,[1],inactive
same,"activity change, negative = inhibition",[2],-29.2%
CC(=O)/C=C/C=C1/C2CCC(C2)C1(C)C (centres undefined),Potency,[1],inactive
same,"activity change, negative = inhibition",[2],-3.44%
Cc1cccc(N(C)C(=S)Oc2ccc3c(c2)C2CCC3C2)c1 (centres undefined),Potency,[1],inactive
same,Potency,[2],inactive
C[N+](C)(C)CCOC(=O)CCC(=O)OCC[N+](C)(C)C,Potency,[1],inactive
same,Potency,[2],inactive
COc1ccccc1N1CCN(CC(O)COc2cccc3ccccc23)CC1 (centres undefined),Potency,[1],inactive
same,"activity change, negative = inhibition",[2],-24.9% and -27.1%
CCOc1ccc2nc(S(N)(=O)=O)sc2c1,Potency,[1],inactive
same,Potency,[2],inactive
C[C@]12C=CC(=O)C=C1CC[C@H]1[C@@H]3C[C@@H](O)[C@](O)(C(=O)CO)[C@@]3(C)C[C@H](O)[C@@]12F,Potency,[1],inactive
same,"activity change, negative = inhibition",[2],4.58%
O=C(OCC(O)CO)c1ccccc1Nc1ccnc2cc(Cl)ccc12 (centres undefined),Potency,[1],inactive
same,"activity change, negative = inhibition",[2],-18.4%
CCOC(=O)OC(C)OC1=C(C(=O)Nc2ccccn2)N(C)S(=O)(=O)c2ccccc21 (centres undefined),Potency,[1],inactive
same,Potency,[2],inactive
